The results in this text go back to PubChem BioAssay AID853 (Columbia University Molecular Screening Center, 2007).

Screen size: about 47,000 compounds; about 200 (0.43%) were called active. Inconclusive results (about 1%) are left out. This is one part of a sample in which actives are shown more often than they occur.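 How the source made its calls: active means inhibition of aggregate fluorescence above about 70%, also judged a hit by eye on the cell image (limit read from the data, passing the limit was not always enough); inconclusive means no rule stated for this call; inactive means not judged a hit on image review.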

A short description of the assay: clearance of mutant huntingtin inclusions, primary screen, imaging, HeLa Exon1htt(103Q)mCFP, confocal imaging (AID 853).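 Further: cells exposed to compound for three days before fixation.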 The note with it: aggregate imaging, at 1.5 µM; fraction fluorescence in grains: measured here: aggregate grain fluorescence fraction, stronger effect = lower value; inhibition: stronger effect = higher value, zero = plate's median compound well.
`O=C(Nc1cccc(NC(=O)c2ccco2)c1)c1cnccn1`: the fraction fluorescence in grains came out at 17.1 and the inhibition (as a rule, the relative decrease from the control value, in per cent) is 4% (inactive).
The matching figures for `Cc1ccc(-c2cnc(NC(=O)CCC(=O)N(C)Cc3ccccc3)n2C)cc1`: 44.1 and -11.1% (inactive).
On the same counts, the results for `COc1ccc(C(=O)NC(=S)Nc2ccccc2N2CCN(S(C)(=O)=O)CC2)cc1OC` are 62.3 and -41.7% (inactive).
On the same counts, the results for `COc1ccc(NC(=O)CCN2CCCC2)c(OC)c1` are 11.3 and 35.7% (inactive).
Turning to `CCOc1ccccc1C(=O)NC1CC2CCCC(C1)N2Cc1ccccc1` (stereo not given), the fraction fluorescence in grains is 14.9 and the inhibition is 23.5% (inactive).
The matching figures for `CC(C)C[C@H](NC(=O)NCCc1ccc(Cl)cc1)C(=O)O`: 16.2 and 12.2% (inactive).
On the same counts, the results for `CCSC(C)CC1C/C(=N/O)c2c(C)noc2C1` (stereo not given) are 43.5 and -15.9% (inactive).
On the same counts, the results for `CCOc1ccc(NC(=O)CCC(=O)n2nc(C)cc2C)cc1` are 4 and 79.1% (active).
On to `CCCc1cc(=O)[nH]c(SCC(=O)OCc2ccccc2)n1`, for which the fraction fluorescence in grains came to 59.2 and the inhibition was -54.1% (inactive).
For `COC(=O)c1nc2ccccc2s1`, the fraction fluorescence in grains turned out to be 22.8 and the inhibition was -27.8% (inactive).
As for `CCOc1ccccc1C1NC(=O)NC(C)=C1C(=O)OCc1ccco1` (stereo not given), the fraction fluorescence in grains is 36.7 and the inhibition was -10.5% (inactive).
On the same counts, the results for `O=C(CSc1nnc(-c2cccnc2)n1CCc1ccccc1)NCc1ccccc1` are 34.5 and -83.7% (inactive).
Consider `COC(=O)C1C(=O)NCC1c1ccc(OC)cc1` (stereo not given), for which the fraction fluorescence in grains came out at 12 and the inhibition is 35.5% (inactive).
On the same counts, the results for `O=C1/C(=C\Nc2ccccc2)CCN1c1ncccn1` are 25.9 and 18.4% (inactive).
With `CCC(c1nnnn1Cc1ccccc1)N(Cc1cc2cc(OC)ccc2[nH]c1=O)CC1CCCO1` (stereo not given), the fraction fluorescence in grains is 3.01 and the inhibition is 83.8% (active).
The matching figures for `COc1ccccc1NS(=O)(=O)N(C)C`: 33.9 and -71.4% (inactive).
The matching figures for `CCOc1ccc(C(=O)Nc2cc(OC)ccc2OC)cc1`: 47.6 and -28.5% (inactive).
On the same counts, the results for `CC(=O)Nc1ccccc1C(=O)C(=O)Nc1ccc(F)cc1` are 57.6 and -48.2% (inactive).
For the compound `Cc1ccc(C(=O)N/C(=C/C=C/c2ccccc2)C(=O)NCc2ccco2)cc1`, the fraction fluorescence in grains is 45.3 and the inhibition is -47.5% (inactive).
The matching figures for `O=C(c1ccccn1)c1ncc(C(F)(F)F)cc1Cl`: 11.8 and 69.6% (inactive).
The matching figures for `O=c1[nH]c2c(c(=O)n1Cc1ccccc1)CCC2`: 13.3 and 28.6% (inactive).
On the same counts, the results for `CCCC(=O)N1CCc2[nH]c3ccccc3c2C1` are 26.6 and 21.6% (inactive).
For `Cc1ccc(-c2nn(-c3ccccc3)cc2/C=N/NC(=O)c2ccc3c(c2)OCO3)cc1`, the fraction fluorescence in grains is 34 and the inhibition is -12.7% (inactive).
The matching figures for `Cc1cc(C)cc(OCc2nnc(SCC(=O)Nc3ccccc3)o2)c1`: 15 and 15.8% (inactive).
The matching figures for `CCCCCN1CC(O)=C(c2nc(-c3ccc(Cl)cc3)cs2)C1=N`: 36.3 and 8.6% (inactive).
The matching figures for `C/C(=C\C(=O)c1ccc(Br)cc1)N1CCCCC1`: 28.4 and 28.3% (inactive).
For the compound `COc1ccc(C(C#N)Nc2ccccc2C)cc1` (stereo not given), the fraction fluorescence in grains amounted to 18 and the inhibition is 57.1% (inactive).
As to `CC(=O)NS(=O)(=O)c1ccc(NC(=S)NC(=O)C(C)(C)C)cc1`, the fraction fluorescence in grains turned out to be 7.39 and the inhibition is 66.5% (inactive).
The matching figures for `O=C(CSCc1ccc(Cl)cc1)N1CCCCC1`: 25.4 and -26.2% (inactive).
On the same counts, the results for `CCOC(=O)c1cnc(SCC(=O)Nc2ccccc2C(=O)OC)nc1N` are 20.5 and -16.8% (inactive).
Regarding `Cc1c(CN2CCC(C)CC2)c(=O)n(-c2ccccc2)n1C`, the fraction fluorescence in grains was 56.1 and the inhibition is -32.3% (inactive).
On the same counts, the results for `C=CCn1c(CSc2nc3ccccc3s2)nnc1SCC(=O)NCc1ccco1` are 28.7 and 26.8% (inactive).
On the same counts, the results for `CSc1ccc(-c2c(C#N)c(N)nc3c2c(C)nn3-c2ccccc2)cc1` are 47.5 and -12.6% (inactive).
Regarding `Oc1c(C(c2cccs2)N2CCN(c3ccc(F)cc3)CC2)sc2ncnn12` (stereo not given), the fraction fluorescence in grains was found to be 72.5 and the inhibition was -45.9% (inactive).
On the same counts, the results for `CC(NC(=O)CSc1nc2c(cc1C#N)CN(C)CC2)c1ccccc1` (stereo not given) are 10.8 and 73.3% (active).
The matching figures for `CCCCOC(=O)Cn1c(=O)n(CC(=O)OCCCC)c2cc(C)ccc21`: 19 and -6.9% (inactive).
The matching figures for `CCOc1nc(NCCN2CCOCC2)nc(Nc2ccc(C)cc2)n1`: 42.7 and -6.3% (inactive).
On to `COc1ccccc1NC(=O)CSc1nnc(C)n1CC1CCCO1` (stereo not given), for which the fraction fluorescence in grains came to 15.8 and the inhibition is 17.7% (inactive).
The matching figures for `CC12c3ccccc3C(c3ccccc31)C1C(=O)N(Cc3cccnc3)C(=O)C12` (stereo not given): 12 and 60.9% (inactive).
On the same counts, the results for `CCC(C)(C)n1nnnc1CN1CCN(c2nc3ccc(C)cc3cc2C#N)CC1` are 29 and 23.1% (inactive).
As for `O=C(c1ccccc1)c1cc(-c2ccccn2)c(N2CCOCC2)s1`, the fraction fluorescence in grains was 30.5 and the inhibition is 22% (inactive).
The matching figures for `Cc1cc(-c2ccccc2)nc(N2CCC(C(=O)NC34CC5CC(CC(C5)C3)C4)CC2)n1`: 31 and 21.6% (inactive).
The matching figures for `O=C(Nc1ncc2c(n1)-c1ccccc1OC2)c1ccc(Cl)cc1`: 34.8 and 7.6% (inactive).
The matching figures for `Cc1ccc(C2NC(=S)NC3=C2N2CCC3CC2)cc1` (stereo not given): 27.5 and 36.7% (inactive).
On to `COc1ccc(NS(=O)(=O)c2ccc(NC(=O)C(C)(C(F)(F)F)C(F)(F)F)cc2)nn1`, for which the fraction fluorescence in grains was 26.9 and the inhibition is -29.8% (inactive).
The matching figures for `Cc1ccc(-n2c(=O)cc(N3CCN(Cc4ccccc4)CC3)[nH]c2=O)cc1`: 52 and -7.6% (inactive).
The matching figures for `CCOc1ccc(N=Cc2c(O)n(-c3cccc(C)n3)c(=O)c3ccccc23)cc1`: 45.9 and -5.8% (inactive).
On to `CC(=O)Nc1ccc(OCC(O)CN2CCN(c3ccccc3Cl)CC2)cc1` (stereo not given), for which the fraction fluorescence in grains was determined as 27.5 and the inhibition was -41.1% (inactive).
With `Cc1cccc2c(=O)n3c(nc12)CCCCC3`, the fraction fluorescence in grains worked out at 18.2 and the inhibition is 11% (inactive).
The matching figures for `CCOC(=O)CN1C(=O)C(=O)c2cc(C)ccc21`: 50.7 and -31.2% (inactive).
The matching figures for `N=c1c2c(-c3ccccc3)c(-c3ccccc3)oc2ncn1Cc1ccco1`: 39.1 and -27.2% (inactive).
The matching figures for `COc1cccc2c(=O)n(CC(=O)N3CCCCCC3)ccc12`: 40.9 and -22% (inactive).
Take `O=C(O)c1ccc(F)c(S(=O)(=O)Nc2ccccc2)c1`: the fraction fluorescence in grains was 49.7 and the inhibition was -13.1% (inactive).
The matching figures for `O=S(=O)(NCc1ccccn1)c1ccc(F)cc1`: 25.8 and 28.4% (inactive).
As for `c1ccc(Nc2n[nH]nc2-c2ccccc2)cc1`, the fraction fluorescence in grains turned out to be 19.1 and the inhibition was -9.8% (inactive).
